# Test results as given in PubChem BioAssay (NCI).
# This is part of a sample that, as a whole, favours compounds with a hit. Of some 83,000 tested, about 20% had one in any assay.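 Note: values are percent growth. 100 is the growth of untreated cells, values between 100 and 0 indicate rising inhibition; between -100 and 0 indicates cell death.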 A number with no mark means an inactive call. The source made the active and inactive calls. The calls were made as follows: active = growth percent below 10; inactive = the rest.
# System: RXF 393 renal
# Experiment: NCI-60 one-dose screen, 48 h (100 = growth as untreated, 0 = no growth, -100 = all killed)
# Details: 10 µM unless noted
row,Structure (SMILES),growth [%]
1,CO[C@H]1/C=C/O[C@@]2(C)Oc3c(C)c(O)c4c(O)c(c(/C=N/N5CCN(C)CC5)c(O)c4c3C2=O)NC(=O)/C(C)=C\C=C\C(C)[C@H](O)[C@@H](C)[C@@H](O)[C@@H](C)[C@@H](OC(C)=O)[C@@H]1C (stereo partly drawn),104
2,COc1ccc(-n2nnc(C(=O)O)c2-c2cc(OC)c(OC)c(OC)c2)cc1,105
3,O=C(Nc1ccc(OCc2nnc(-c3ccccc3)o2)c(F)c1)Nc1ccc(Cl)c(C(F)(F)F)c1,45.9
4,Cc1cc(C(C)(C)C)cc(C)c1CC1=NCCN1,107
5,COc1ccc(-c2csc(NC(=O)c3cc(OC)c(OC)c(OC)c3)n2)cc1,87.9

# System: SF-268 CNS
# Experiment: as above
# Details: 10 µM unless noted
row,Structure (SMILES),growth
1,CC(c1cc(Cl)ccc1O)c1cc(Cl)ccc1O,35%
2,COc1cc2c(cc1OCCCOc1ccc(-c3cc4ccccc4c4ccccc34)cc1)N=C[C@@H]1CCCN1C2=O,-61.2% (active)
3,COc1cc2c(cc1OCCCCCn1c(-c3ccc(OCc4ccccc4)cc3)nc3cc(N4CCOCC4)ccc31)N=C[C@@H]1CCCN1C2=O,14.6%
4,CSc1ccc2c(c1)N(CCC1CCCCN1C)c1ccccc1S2 (stereo not drawn),54.5%
5,O=C(CSc1nnc(Nc2ccccc2)s1)NCCc1ccc(F)cc1,109%
6,CCC(c1ccccc1)c1noc(CCN(CC)CC)n1 (stereo not drawn),103%
7,Cn1c(=O)c2c(nc(Br)n2CCC(=O)Nc2ccc(F)cc2)n(C)c1=O,111%
8,CCC1=C(c2ccc(OC)cc2)C(C)Oc2cc(OC(C)=O)ccc21 (stereo not drawn),86.9%
